Laboratory results taken from the supplement of paper PMC11417369.
± gives the standard deviation of the averaged measurements. Whole data set: some 25,000 sequences, median “ln(normalized median fluorescence intensity)” near 8.6, cut for the highest 2% near 10. Many of the other results were omitted from the sample, so the highest values are more common in it than they were.

test system: PfAP2-EXP AP2 domain (GST-tagged); assay: gcPBM binding intensity (ln(normalized median fluorescence intensity)); higher = stronger DNA binding
How it was run: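 The highest Masliner-normalised natural-log median intensity across replicate spots of either probe orientation is reported as binding intensity. GST-tagged P. falciparum DNA-binding domains expressed in E. coli were applied for 1 h to an Agilent 4 × 180k array of primer-extended double-stranded 36-bp intergenic genomic probes plus negative controls, and bound protein was detected with Alexa488 anti-GST antibody and scanned at 488 nm.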

| Sequence | gcPBM binding intensity (ln) |
| --- | --- |
| ATTATATTATTTTAAAGTACACACATATATTAATAT [XGTACX_site4769] | 8.63 ± 0.24 |
| TATAAGAGAAGAAGAAAAAAAAGGTTTCTATAGAAA [XGTACX_negctrl_site421] | 8.76 ± 0.52 |
| GGAAAAAATATATGCACACCCCCCAAAAAAAAAAAA [CACACA_site2222] | 10.95 ± 0.099 |
| ATATATTATATAATATGTACATAATAAAATTTAAAT [XGTACX_site1900] | 8.72 ± 0.27 |
| AACATAACAAAAAAAAAAAAAAATATATATATATAT [TGCATGCA_negctrl_site370] | 10.2 ± 0.41 |
| CACAGATATATACATACACACATATATACACATATA [CACACA_site6323] | 8.58 ± 0.38 |
| ATATATATCTTTTGTGTGCACATATATATAATATAT | 8.97 ± 0.24 |
| GTATATAATTTATATTGTACGCATATTATTATCATT [XGTACX_site7277] | 8.57 ± 0.25 |
| AATTGCTCGATATATGCACACAGTTTTGTTATTTTT [CACACA_site8465] | 8.94 ± 0.36 |
| AGTATATTAATATAATGTACAAACGTTTATTTTGTA [XGTACX_site5980] | 8.59 ± 0.42 |
| TTATGGTTATACATATGTACATATATATATATATAT [XGTACX_site1494] | 10.3 ± 0.2 |
| TACACAAATATATATATATATATATATATATATATA [XGTACX_negctrl_site305] | 10.2 ± 0.14 |
| GGTATACGCAAGTATACACACATATATATATATATA [CACACA_site3240] | 10.1 ± 0.47 |
| AAATAAATAATTTAATGTACATATATAATATATATA [XGTACX_site1831] | 8.5 ± 0.11 |
| TATGTATTTTTTAAGTGTACCTATATATATATATAT [XGTACX_site7934] | 10.2 ± 0.3 |
| AAGGATCACCCACAAACACACATATATATATATATA [CACACA_site559] | 10.4 ± 0.16 |
| AAACTTTTTTTAAAAACACACATATATATTTATATA [CACACA_site4092] | 8.36 ± 0.41 |
| ATATATATATATATATGTACACATATATGTGTTTGT [XGTACX_site62] | 10.1 ± 0.26 |
| TAACAAAACATAGATTGTACATATTATAAATGTATA [XGTACX_site1543] | 8.46 ± 0.38 |
| CCAATACATAGAAACTGTACATTATGCATTATACAC [XGTACX_site3531] | 8.79 ± 0.28 |
| TAAAATGTACAGGACGCACACACATATATATATATA [CACACA_site3673] | 10.1 ± 0.22 |
| TATTGTTATTAAAAATGTACATATAAATTTCTTATT [XGTACX_site1409] | 8.32 ± 0.33 |
| ATGATGTGCAAGAGTAGTACACAATTTTGGGTTTAT [XGTACX_site501] | 8.76 ± 0.39 |

| Sequence | gcPBM binding intensity (ln) |
| --- | --- |
| ATAAATATATTTAAATGTACATAATATATATATATA [XGTACX_site5137] | 9.96 ± 0.18 |
| ATATATTTCATTTTTGTACACACAACGTTGGAGGGT [CACACA_site8999] | 8.84 ± 0.39 |
| ACACATAAATGAATAAATAAATAAATATAAATATAA [CACACA_negctrl_site1784] | 8.36 ± 0.29 |
| ATGAAGAAGTGTAAATGTACATTTTATGTAGAACAA [XGTACX_site6925] | 8.93 ± 0.48 |
| GCATATATCAAATATCGTACATTTTTTAAATTAAAA [XGTACX_site3994] | 8.42 ± 0.47 |
| TGCAAAAAAAAAAAAAAAAAATATATGGAAATATAT [GTGCAC_negctrl_site257] | 8.54 ± 0.19 |
| AAATATATAAAATATACACACAGTAATATATATATA [CACACA_site1385] | 9.52 ± 0.35 |
| GACATATTCCCCCCCACACACACACCCACATACATA [CACACA_site2302] | 10.8 ± 0.11 |
| TAAAATTAATTTCTGTTGCACTTATTATTAATTAAC | 8.84 ± 0.4 |
| TATATATATATATAAACACACATAAATATAAATATA [CACACA_site1121] | 10 ± 0.37 |
| ATAAAAAAAAAAAAAAAATATATATATATATATATA [XGTACX_negctrl_site424] | 10.2 ± 0.32 |
| TAATGAAAAAATAAAAGAATAAATAAATAAATAAAT [TGCATGCA_negctrl_site130] | 8.77 ± 0.3 |
| ATATATATATATGATACATGCATATATTTTTTCTTC [TGCATGCA_site216] | 9.99 ± 0.13 |
| TTATATTATTTTTATACATGCATTTCTATATATTTT [TGCATGCA_site164] | 9.2 ± 0.3 |
| ATTTAGAAATATATTTGTACATATATATATATATAT [XGTACX_site7129] | 10.2 ± 0.35 |
| TGGGAAAAAATATATGCACACCCCCCAAAAAAAAAA [CACACA_site8696] | 11.1 ± 0.35 |
| ATAATAAAATAAATCACACATAATATAATGTAATAT [CACACA_site6144] | 8.44 ± 0.3 |
| TACATATATATATACACACATACATATATATACGCA [CACACA_site792] | 8.45 ± 0.34 |
| TTTATATTTATATAAATATAATATATATGAATTATA [XGTACX_negctrl_site466] | 8.19 ± 0.51 |
| ATTATATATAAATATACACACATATATAAAATACAT [CACACA_site5298] | 8.39 ± 0.28 |
| TATATATATATATTATGTACTCATTTATTATCTTTT [XGTACX_site8051] | 9.97 ± 0.13 |
| TTCAAATATAAATACACACACATAGCTACAAAATAA [CACACA_site4172] | 8.95 ± 0.42 |
| ATATATATATATATATGTACATAGAGAAGTATCTTT [XGTACX_site4737] | 10.4 ± 0.17 |

| Sequence | gcPBM binding intensity (ln) |
| --- | --- |
| TATATATATTAATTTATTTATTTGTTTATTTATTTA [CACACA_negctrl_site185] | 8.41 ± 0.18 |
| ATTGCGTGATAATAATGTACAAAAAGTAATTTATAT [XGTACX_site8339] | 8.48 ± 0.45 |
| TTATTTAACGTATTCTCACACATATATATATATAAT [CACACA_site5226] | 8.64 ± 0.42 |
| TATATCTTAATATACACACACACATATATATATATA [CACACA_site4968] | 10 ± 0.35 |
| TATATATATATATATACACACATATATATAAATATA [CACACA_site2035] | 10.2 ± 0.26 |
| CTATATATATATTTCAGTACATATTAAGAATATATA [XGTACX_site4860] | 8.31 ± 0.38 |
| TGTTATATATGTAATTGTACACTTATACAAAATTAT [XGTACX_site6350] | 8.52 ± 0.22 |
| ATATCCTACTTCTAGTGTACATATATGGACTGATGA [XGTACX_site3683] | 8.87 ± 0.35 |
| TAATTAAAATCATATACACACCCATATATATATATA [CACACA_site8524] | 10 ± 0.25 |
| ATATAAAAAAAAAATTGTACAAAAATATATACATAT [XGTACX_site469] | 8.53 ± 0.42 |
| AAATATTTTTTAATTGTTCACTTGGTGGATCATTAA [CACACA_negctrl_site922] | 8.28 ± 0.28 |
| GCACAACATATATTATCACACACATATATATATATA [CACACA_site8619] | 10.3 ± 0.18 |
| ATAATAATAGTAATATGTACATATATATATATATAT [XGTACX_site7437] | 10.2 ± 0.53 |
| AATATATTTTTTCACTGTACTTTTATTATATATACA [XGTACX_site8312] | 8.97 ± 0.36 |
| AATAAAAAATATAACACAAATATGTATATATATATA [TGCATGCA_negctrl_site245] | 9.81 ± 0.34 |
| TAAAAAATTATATTCACACACATACACATATATATA [CACACA_site545] | 8.54 ± 0.43 |
| ATATTGAATTCCAACACATGCAAAACTTTCGGTTTT [TGCATGCA_site485] | 8.8 ± 0.38 |
| AATACGTTTATATATTGTACGTTATATATATATATA [XGTACX_site7452] | 9.91 ± 0.33 |
| TTTTTTTTTTTTGTCACACATATGGAATATATCTAT [CACACA_site5899] | 8.54 ± 0.54 |
| ATATTTCAAAATGAAAGTACATATAAAAATTATACA [XGTACX_site3787] | 8.31 ± 0.29 |
| TAATTAATAATAATATGTACATATTAATATATTATT [XGTACX_site6900] | 8.29 ± 0.24 |
| ATTTTTATAGAATGAACACACATATTATAGCATTTA [CACACA_site6842] | 8.45 ± 0.38 |
| TTTTAAAGCATATCATATAAAGAACATGACATAGGA [CACACA_negctrl_site630] | 8.61 ± 0.33 |

| Sequence | gcPBM binding intensity (ln) |
| --- | --- |
| TTGGATAAAAAATATGTACACACATATAGATATCTA [CACACA_site8862] | 8.48 ± 0.31 |
| TATTCCCCCAAACACACACACACACCCACATACCAC [CACACA_site2304] | 9.33 ± 0.23 |
| AAAATTAATAAATAAACACACATATTTATATTTATA [CACACA_site7266] | 8.03 ± 0.41 |
| ATATTATATATATACACACACACATGCATGCACCTA [CACACA_site106] | 10.07 ± 0.099 |
| TAAGGTAGTTCTGTATCACACACATATATATATATA [CACACA_site8693] | 10.1 ± 0.26 |
| AGCAAAAATTAAATAAATAAATATATATATATATAT [TGCATGCA_negctrl_site449] | 10.2 ± 0.63 |
| CATATACACGAACACACACACATATATATATATATA [CACACA_site4437] | 10.3 ± 0.39 |
| TATATGTAAATGGACACACACATATATATATATATA [CACACA_site3659] | 10.1 ± 0.36 |
| ACCGGTGGAACGTTTTGTACATATATAATAATATAT [XGTACX_site2143] | 8.62 ± 0.5 |
| TAAATACATAAATACACACACATATATTATATATAT [CACACA_site4310] | 8.62 ± 0.14 |
| TGTATGTTTATTTATCGTACATATATATATATATAT [XGTACX_site7315] | 10.2 ± 0.18 |
| GTGAAATTATATTTTTGTACATATATTATATATTAT [XGTACX_site3387] | 8.52 ± 0.32 |
| TAACTTCAAAAATCTTGTACATAAATATATAAAACA [XGTACX_site8574] | 8.53 ± 0.44 |
| AATATATTCCACATGTGTACATATATATATATATAT [XGTACX_site8006] | 10.3 ± 0.24 |
| AAAAAAATCACATAAAATACTTTATTTTATATTATA [GTGCAC_negctrl_site372] | 7.89 ± 0.36 |
| TATATATATTTATATGCATGTAATATATTTGTATTG [TGCATGCA_site323] | 8.71 ± 0.3 |
| TATATACATGCATATACACACATATATTTATTTATA [CACACA_site6327] | 8.7 ± 0.33 |
| ATATAATATTTCATGTGGACACATTTTATGATTGTA [XGTACX_site8770] | 8.74 ± 0.38 |
| GTACAAATGTTGTGTATATATACACACATACATATA [XGTACX_negctrl_site276] | 8.69 ± 0.33 |
| ATTTTCATGATAAAGGTGCAATTATTTTTATAAGAA | 8.74 ± 0.13 |
